Bcl-xL primary: inhibitors of human Bcl-xL, primary screen, biochemical, fluorescence polarization, HTS | AID 2129, 2009 | Bcl-2-like protein 1 (Homo sapiens), Q07817 | 0.7% of 320,000 active | GST-Bcl-xL / FITC-Bim BH3 peptide fluorescence polarization | inhibition, % at 10.9 µM;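 active = inhibition above the mean of all tested compounds plus 3 SD, cutoff set per campaign, cut at about 30% in these data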;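 also: 0% = DMSO wells and 100% = unlabeled Bim-BH3 peptide competitor; inhibitors lower millipolarization by displacing the labeled peptide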
EBV gp42 block: Epstein-Barr virus gp42 inhibitors, primary screen, biochemical, uHTS, fluorescence polarization. Glycoprotein 42 (Epstein-Barr virus (strain AG876)), Q1HVG2. Fluorescence polarization binding assay, mP read-out. inhibition, % (tested at 21.74 µM). 0.42% of 220,000 active. AID 1085, 2008; in the data active = inhibition above about 50%
E coli Lon inh: inhibitors of E. coli Lon protease, primary screen, biochemical, fluorescence polarization; purified E. coli Lon protease; inhibition, % at 7.94 µM; 0.42% of 360,000 active; AID 602123, 2011; in the data active = inhibition above about 13%, passing the limit was not always enough;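 also: 0% = enzyme with probe and DMSO and 100% = no enzyme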
MEX-5 binding: MEX-5 zinc finger RNA-binding disruptors – biochemical, C. elegans, fluorescence polarization, MLPCN library, primary screen | AID 1832, 2009 | Zinc finger protein mex-5 (Caenorhabditis elegans), Q9XUB2 | MEX-5/FITC-TCR2 RNA binding; active compounds read low | 0.38% of 300,000 active | activity score (negative = inhibition of binding), % at 10 µM;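 active = inhibition past about -25% in most replicates, and total fluorescence under double the plate's negative control median, limit read from the data; inconclusive = replicates evenly split on the limit, or fluorescence at least double controls; inactive = too little inhibition in most replicates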;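 also: 0% = DMSO and -100% = 5 µM competing unlabeled TCR2 RNA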
GLD-1 TGE inh: GLD-1/TGE RNA complex disruptors, primary screen, biochemical, fluorescence polarization. purified GLD-1 + fluorescein TGE RNA. 0.44% of 320,000 active. Female germline-specific tumor suppressor gld-1 (Caenorhabditis elegans), Q17339. inhibition, % at 5.96 µM. AID 2280, 2010;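 active = percent inhibition above a per-plate cutoff, the plate mean of test compounds plus 3 SD, cut at about 30% in these data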;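 also: 0% = DMSO wells with GLD-1 and probe and 100% = wells lacking GLD-1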
Target sequence (Q17339 whole entry, looked up): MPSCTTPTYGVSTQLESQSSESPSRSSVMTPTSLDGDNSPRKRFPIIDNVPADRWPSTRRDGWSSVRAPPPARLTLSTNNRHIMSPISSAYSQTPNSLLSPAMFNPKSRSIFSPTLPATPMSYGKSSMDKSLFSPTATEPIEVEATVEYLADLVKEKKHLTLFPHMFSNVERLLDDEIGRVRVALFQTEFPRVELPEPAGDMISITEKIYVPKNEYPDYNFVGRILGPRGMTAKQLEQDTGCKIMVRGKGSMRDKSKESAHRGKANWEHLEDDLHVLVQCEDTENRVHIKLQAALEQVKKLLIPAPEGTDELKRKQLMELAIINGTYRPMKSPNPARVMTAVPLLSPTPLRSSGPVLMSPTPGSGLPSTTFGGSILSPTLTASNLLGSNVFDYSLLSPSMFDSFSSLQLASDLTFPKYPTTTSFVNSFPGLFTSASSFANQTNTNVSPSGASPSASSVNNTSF
MCL1 BIM primary: inhibitors of MCL1 binding to BIM-BH3, primary screen, biochemical, fluorescence polarization | inhibition, % at 10.9 µM | Induced myeloid leukemia cell differentiation protein Mcl-1 (Homo sapiens), Q07820 | GST-MCL1 / FITC-Bim-BH3 fluorescence polarization | 0.68% of 320,000 active | AID 2057, 2009;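 active = inhibition above the mean inhibition of all tested compounds plus 3 SD, set per campaign, cut at about 40% in these data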;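 also: 0% = DMSO wells and 100% = unlabeled Bim-BH3 peptide control; higher means more loss of mP so more displacement of Bim peptide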
Numbers without * were called inactive; ? = inconclusive; · = no result given. In the library only some 1.5% were active in any assay of this set; here they are far more common.

SMILES	Bcl-xL primary	EBV gp42 block	E coli Lon inh	MEX-5 binding	GLD-1 TGE inh	MCL1 BIM primary
CCc1ccc(NC(=O)N(CCN2CCOCC2)Cc2ccc3c(c2)CCCN3CC)cc1	24	-21	0	-5	1	23
Cc1ccccc1CS(=O)(=O)Cc1ccc(C(=O)NCc2ccccn2)o1	31*	11	0	-6	20	37
O=S(=O)(c1ccc(NC(=S)N/N=C/c2c3ccccc3cc3ccccc23)cc1)N1CCOCC1	5	63*	-28	-2	-6	-57
CN1C(=CC=C2C=C(I)C(=O)C(I)=C2)C(C)(C)c2ccccc21	·	-35	0	·	·	·
CC(=O)Nc1ccccc1-c1ccc(C)o1	1	-3	1	1	0	-7
N#Cc1c(N)sc(=S)c2c1CCN(Cc1ccccc1)C2	144*	84*	·	·	28	174*
COc1ccc(-c2nc(N)nc(C)c2Oc2ccccc2Br)c(O)c1	42*	18	3	·	17	39
Cc1ccc(S(=O)(=O)N/N=C/c2cc(Br)c(C)o2)cc1	10	-22	17*	0	12	11
CCCOc1ccc(N2C(=O)CC(NCCNc3ccc(S(=O)(=O)CC)cc3)C2=O)cc1 (configuration not stated)	59*	-14	2	2	2	4
CCN(CC)c1ccc2cc(C(=O)NNC(=O)c3ccc(S(=O)(=O)N4CCCCC4)cc3)c(=O)oc2c1	-9	174*	-51	?	-21	-14
CCc1ccc(S(=O)(=O)Nc2cc(SCC(=O)O)c(O)c3ccccc23)cc1	25	-10	8	-52*	-1	28
Cc1ccc2oc(C(=O)N3CCC(O)(c4ccccc4)CC3)c(C)c2c1	4	·	-4	2	7	8
OCCOc1ccc(C2=NCCO2)cc1	-2	3	-2	-50*	1	7
COc1ccccc1NS(=O)(=O)c1cccc(C(=O)N/N=C2\CC(=O)CC(C)(C)C2)c1	9	9	21	-3	59*	7
CC(C)(C)NC(=S)N/N=C/c1cccnc1	4	-9	-4	1	-1	5
Fc1ccccc1N1CCN(c2nc3ccccc3n3nnnc23)CC1	36*	31	-39	3	23	52*
CCCCOc1ccc(Nc2cc(Cl)ccc2C(=O)O)cn1	37*	11	-5	-7	17	36
CCOc1ccc(-c2nn(-c3ccccc3)cc2/C=C2\SC(=S)N(C3CCS(=O)(=O)C3)C2=O)cc1 (configuration not stated)	0	69*	-6	-31*	0	3
Cc1ccc(C(=O)N/C(=C/c2ccco2)C(=O)N2CCCCCC2)cc1	12	·	-9	-2	0	10
COc1ccc(CC2=C(O)c3ccccc3C(=O)C2=O)cc1	3	·	6	0	0	14
O=S(=O)(c1ccc(NC(=S)N/N=C/c2ccc(Oc3ccccc3)cc2)cc1)N1CCOCC1	0	5	-8	-2	1	5
CC1CN(Cc2c(O)ccc3c2oc(=O)c2ccccc23)CC(C)O1 (configuration not stated)	18	-9	-5	-29*	-3	10
C=CCc1cccc(C=Nc2c[nH]c(=O)[nH]c2=O)c1O	3	·	4	0	7	3
COC(=O)c1ccc2c(c1)NC(=O)C(N1CCCC1)S2 (configuration not stated)	-2	-14	-18	0	-5	-12
Cc1cccc(N=C2NC(=O)/C(=C3/C(=O)N(C)c4ccccc43)S2)c1C	50*	-8	1	0	10	35
SMILES	Bcl-xL primary	EBV gp42 block	E coli Lon inh	MEX-5 binding	GLD-1 TGE inh	MCL1 BIM primary
O=C(C[n+]1cc(Br)cc2ccccc21)c1ccccc1	49*	·	-116	1	-31	45*
CC1(OC(=O)c2ccc(Cl)nc2)C(=O)C=C2C=C(c3ccsc3)OC=C2C1=O (configuration not stated)	23	·	·	-22	29	32
CCC(=O)Nc1cc(OC)c(NC(=S)Nc2ccccc2CC)cc1OC	·	·	-45	·	·	·
C[C@H]1C(=O)N(C)CCN1C(=O)c1cccc(OC2CCN(CC(C)(C)C)CC2)c1	6	·	2	-7	4	6
COC/C=C/C1=CC2=CC(=O)C(C)(OC(=O)C3CCCC3)C(=O)C2=CO1 (configuration not stated)	14	-8	6	-3	20	26
Cc1cc(NC(=O)c2cc(-c3ccccc3)on2)no1	-1	-18	-6	-1	5	-6
COc1ccc(NC(=O)CSc2nc3c(c(-c4cccs4)c2C#N)CN(C)CC3)cc1OC	42*	57*	8	-3	18	30
Cc1ccc(-c2nn(-c3ccc(F)cc3)cc2C(=O)NCCCN2CCCC2=O)cc1	·	·	-6	·	·	·
CC(=O)NN1C(=O)/C(=C\c2ccccc2)SC1=S	4	·	1	-1	0	5
CCOc1ccc(/C=C/C2=Cc3c(sc(NC(=O)CSc4n[nH]c(N)n4)c3C#N)C(C)(C)C2)cc1	-14	4	-70	1	31*	-55
O=C(CCNC(=O)c1ccc(Br)cc1)NCc1ccccn1	-1	·	8	1	12	-2
CS(=O)(=O)Oc1ccc2c(c1)O/C(=C\C=C\c1ccccc1)C2=O	9	-7	-10	-42*	28	9
Cc1ccc(N(CC(=O)NC2CCCCC2)S(=O)(=O)c2c(C)noc2C)cc1	4	·	2	1	2	-4
CCN1CCN(CC(=O)N2N=C(c3cccs3)CC2c2ccc(OC)c(OC)c2)C(=O)C1=O (configuration not stated)	-1	64*	1	-1	7	6
COc1ccccc1C(=O)N/C(=C/c1ccco1)C(=O)Nc1cccc(C(=O)O)c1	31*	·	-25	-6	14	29
CCCCN1C=CC(=C2C(=O)c3ccccc3C2=O)C=C1	1	-2	-3	-38*	7	-2
COc1ccc(N=Cc2cc(Cc3ccccc3Cl)cc([N+](=O)[O-])c2O)cc1OC	-12	104*	-10	-2	6	-18
Cc1ccc(-c2cc(C(=O)Nc3cc(C)on3)no2)cc1	37*	11	-2	0	47*	28
C(=N\NC(=Nc1ccccc1)c1ccccn1)/c1ccccn1	8	-23	-14	-54*	-4	11

Screening data as filed in PubChem BioAssay.
